In ChEMBL document CHEMBL3988442, “University of Dundee, Small-Polar-MMV Screening Library” (2021):
Screen size: about 48,000 compounds; about 13,000 (27%) showed an effect of 50% or more. The list shows a part of the results.

test system: Wolbachia pipientis; test: Anti-Wolbachia Cell-Based Screen; type: functional; design: scale not given: in the data most compounds retested in dose-response had high values; conditions: 5 µM

Going from O=C(c1cc[nH]n1)N1CCOCC2(C1)CN(c1ccccc1)C(=O)CO2 (configuration not stated) to O=C(c1[nH]nc(C2CC2)c1Cl)N1CCN(S(=O)(=O)c2ccccc2)CC1, the “Percent Effect” value falls from 99% to -6.506%.

Compared with Cc1noc(C(C)N2CCN(CCc3ccncc3)CC2)n1 (configuration not stated), Cc1noc(C(C)N2CCN(CCn3ccccc3=O)CC2)n1 (configuration not stated) is higher in “Percent Effect” value: -4.658% for the first, 1.866% for the second.

First: Cc1noc(C(C)N2CCN(CC(=O)N3CCCC3)CC2)n1 (configuration not stated)
Second: Cc1noc(C(C)N2CCN(CCC(=O)N3CCOCC3)CC2)n1 (configuration not stated)
The “Percent Effect” value of the first is lower: 104.8% for the first, 136% for the second.

First: Cc1cnc(CN2CCN(C(C)c3nc(C)no3)CC2)cn1 (configuration not stated)
Second: CCOc1cc(C)nc(N2CCN(C(C)c3nc(C)no3)CC2)n1 (configuration not stated)
The “Percent Effect” value of the first is higher: 31.99% for the first, -8.841% for the second.

Going from Cn1ccnc1C1CCN(S(=O)(=O)c2ccc3oc(=O)[nH]c3c2)CC1 to Cn1ccnc1C1CCN(S(=O)(=O)c2ccc3[nH]c(=O)[nH]c3c2)CC1, the “Percent Effect” value rises from -28.87% to -2.986%.

First: CC[C@H]1CN(S(=O)(=O)c2ccccc2)CC[C@H]1CC(=O)O
Second: CCc1cc(=O)[nH]c(NC2CCN(S(=O)(=O)c3ccccc3)CC2)n1
The “Percent Effect” value of the first is lower: 3.953% for the first, 74.59% for the second.

Compared with Cc1cc(=O)[nH]c(NC2CCN(S(=O)(=O)c3ccccc3)CC2)n1, Cc1nc(NC2CCN(S(=O)(=O)c3ccccc3)CC2)[nH]c(=O)c1C is lower in “Percent Effect” value: 124.4% for the first, 93.81% for the second.

Compared with CCc1cc(NC2CCN(S(C)(=O)=O)CC2)n2nc(C)c(C)c2n1, CNC(=O)c1cc2c(nc1NCC(C)C)CCN(S(=O)(=O)C1CC1)CC2 is higher in “Percent Effect” value: -8.298% for the first, -0.7375% for the second.

Compared with Cc1cc(=O)[nH]c(NCCNC(=O)c2ccccc2N2CCCC2)n1, O=C(c1ncn2c1CNS(=O)(=O)c1ccccc1-2)N1CCCCCC1 is lower in “Percent Effect” value: 13.63% for the first, -12.52% for the second.

Compared with CC(C)(C)n1ncc2c(=O)[nH]c(NC3CC=CC3)nc21, O=c1[nH]c(C2CCOC2)nc2cc(F)c(F)cc12 (configuration not stated) is lower in “Percent Effect” value: 3.92% for the first, -25.67% for the second.

Compared with CS(=O)(=O)NC[C@H]1Cn2c(-c3ccccc3)cnc2CO1, Cc1cnn(CC2CN(CCS(=O)(=O)c3ccccc3)CCO2)c1 (configuration not stated) is higher in “Percent Effect” value: -16.47% for the first, 5.078% for the second.

First: CCNC(c1ccc(OC)cc1)c1cccnc1 (configuration not stated)
Second: CCNC(c1ccc(C)cc1)c1cccnc1 (configuration not stated)
The “Percent Effect” value of the first is lower: -6.571% for the first, 100.9% for the second.

First: CCNC(c1cccnc1)c1ccc(F)cc1F (configuration not stated)
Second: CCNC(c1cccnc1)c1ccc(F)c(F)c1 (configuration not stated)
The “Percent Effect” value of the first is higher: 101.5% for the first, -4.502% for the second.

Going from CC(NCCCC#N)c1ccc(-c2cccnc2)cc1 (configuration not stated) to CCNC(c1ccc(C(C)C)cc1)c1cccnc1 (configuration not stated), the “Percent Effect” value rises from -3.574% to 85.86%.

Going from CCNC(c1ccc(Br)cc1)c1cccnc1 (configuration not stated) to CCNC(c1ccc(Cl)cc1)c1cccnc1 (configuration not stated), the “Percent Effect” value falls from 106.3% to 74.82%.

Going from CCN(C(c1cccnc1)c1ccc(F)c(F)c1)S(C)(=O)=O (configuration not stated) to CCN(C(c1cccnc1)c1ccc(F)cc1F)S(C)(=O)=O (configuration not stated), the “Percent Effect” value falls from 5.552% to -3.142%.

First: CCC(Nc1ncccn1)c1cccnc1 (configuration not stated)
Second: CCNC(c1cccnc1)c1ccc(F)c(C)c1 (configuration not stated)
The “Percent Effect” value of the first is lower: 8.55% for the first, 95.54% for the second.

First: CCOCCN(C)C(c1cccnc1)c1ccc(F)cc1F (configuration not stated)
Second: CCNC(c1ccc(CC)cc1)c1cccnc1 (configuration not stated)
The “Percent Effect” value of the first is lower: -0.1699% for the first, 93.88% for the second.

Going from NC(=O)CC1CCN(C(=O)CCOc2ccc(Cl)cc2)CC1 to Cc1[nH]c2c(F)cccc2c1CC(=O)N1CCC(NS(C)(=O)=O)CC1, the “Percent Effect” value rises from -10.96% to 3.004%.

Going from COCCCN(C)C(=O)Cn1cccc(OC)c1=O to COc1ccc(CC(=O)N(C)C2CCN(C)C2=O)cc1F (configuration not stated), the “Percent Effect” value rises from -68.57% to -7.072%.

First: CN(C)Cc1cn(CC2CCCN(c3nccc4occc34)C2)nn1 (configuration not stated)
Second: Nc1nc(CN2CCCC(Cn3cncn3)C2)nc2ccccc12 (configuration not stated)
The “Percent Effect” value of the first is higher: -7.203% for the first, -7.621% for the second.

First: Cc1nc(CN2CCN(Cc3cc4n(n3)CCNC4)CC2)cs1
Second: CCc1nc(CN2CCCN(C(=O)C3CCOC3)CC2)cs1 (configuration not stated)
The “Percent Effect” value of the first is lower: -7.4% for the first, 3.952% for the second.

Going from Cc1ccc(C)c(C(NC2CCCC2)c2cccnc2)c1 (configuration not stated) to CCNC(c1cccnc1)c1cc(C)cc(C)c1 (configuration not stated), the “Percent Effect” value rises from -43.53% to 1.12%.

First: CCc1cnc(NCC(C)Oc2cccnc2)nc1 (configuration not stated)
Second: CC(NCc1cccc(S(=O)(=O)N(C)C)c1)c1cccnc1 (configuration not stated)
The “Percent Effect” value of the first is higher: 7.623% for the first, -5.764% for the second.

Going from N#Cc1ccc(N2CCCC2Cn2cccn2)nc1 (configuration not stated) to c1coc(-c2nnc(CN3CCOC(Cn4cccn4)C3)o2)c1 (configuration not stated), the “Percent Effect” value falls from 15.37% to -1.801%.

Compared with CCc1ncc(C(=O)N2CCCOC(Cn3cccn3)C2)cn1 (configuration not stated), c1ccc(-c2noc(CN3CCOC(Cn4cccn4)C3)n2)nc1 (configuration not stated) is higher in “Percent Effect” value: 5.482% for the first, 10.47% for the second.

Going from N[C@H]1CN(C(=O)Cc2cc(F)cc(Cl)c2)C[C@@H]1C1CC1 to COC[C@H]1CC[C@H]2[C@H](CCN2C(=O)c2ccncc2F)O1, the “Percent Effect” value rises from -8.09% to 114.1%.

First: CC(C)n1cc(CN2CCCN(C(=O)C3(C)CCOCC3)CC2)cn1
Second: CC(C)n1cc(CN2CCCN(C(=O)C3CCOC3)CC2)cn1 (configuration not stated)
The “Percent Effect” value of the first is lower: -0.3166% for the first, 103.2% for the second.

Going from CC(C)n1cc(CN2CCCN(C(=O)C3CCCN3C)CC2)cn1 (configuration not stated) to CC(C)n1cc(CN2CCCN(C(=O)c3ccnn3C)CC2)cn1, the “Percent Effect” value falls from 115.6% to -7.528%.

Compared with CC(C)=CCCC(C)CN1CCC(n2cc(C(C)(C)O)nn2)CC1 (configuration not stated), CC(C)(C)c1nnc(CN2CCOC(Cn3cccn3)C2)o1 (configuration not stated) is higher in “Percent Effect” value: -10.5% for the first, -7.281% for the second.

Going from c1ccc2oc(CCCN3CCCC(Cn4cncn4)C3)nc2c1 (configuration not stated) to c1ccc2oc(CCCN3CCOC(Cn4cncn4)C3)nc2c1 (configuration not stated), the “Percent Effect” value rises from 99.07% to 115.2%.

Going from Cc1cnn(CC2CN(CCCS(=O)(=O)N(C)C)CCO2)c1 (configuration not stated) to Cc1cnn(CC2CN(CCCS(C)(=O)=O)CCO2)c1 (configuration not stated), the “Percent Effect” value falls from 6.483% to -24.88%.

First: c1cnn(CC2CN(Cc3nnc(C4CC4)o3)CCO2)c1 (configuration not stated)
Second: c1ccc2oc(CN3CCOC(Cn4cccn4)C3)nc2c1 (configuration not stated)
The “Percent Effect” value of the first is higher: 144.3% for the first, 90.04% for the second.

First: c1ccc2oc(CCCN3CCOC(Cn4cccn4)C3)nc2c1 (configuration not stated)
Second: Cc1cnn(CC2CN(CCCc3nc4ccccc4o3)CCO2)c1 (configuration not stated)
The “Percent Effect” value of the first is lower: -3.137% for the first, 130.7% for the second.

Going from O=c1[nH]c(CCN2CCCC(Cn3cncn3)C2)nc2ccccc12 (configuration not stated) to Cn1c(CN2CCOC(Cn3cncn3)C2)nc2ccccc21 (configuration not stated), the “Percent Effect” value falls from 2.487% to -24%.

Going from CS(=O)(=O)N1CCC(Oc2ccc(C(=O)NC3CCOC3)cc2Cl)CC1 (configuration not stated) to CC[C@H]1COCCN1C(=O)c1ccc(OC)c(N2CCOCC2)c1, the “Percent Effect” value rises from 6.025% to 7.42%.

First: COC(=O)CN(C(=O)c1ccc(Cl)cn1)c1cccc(F)c1
Second: CC(Cc1ccsc1)NC(=O)c1cc(N2CCNC2=O)ccc1F (configuration not stated)
The “Percent Effect” value of the first is lower: -0.7063% for the first, -0.338% for the second.

First: Cc1cnn(CC2CN(Cc3nc4ccccc4o3)CCO2)c1 (configuration not stated)
Second: Cc1cnn(CC2CN(Cc3nc4ccccc4n3C)CCO2)c1 (configuration not stated)
The “Percent Effect” value of the first is higher: 139.9% for the first, 109.8% for the second.

First: CCOCC(=O)NCC1Cn2nnc(-c3cccc(F)c3)c2CO1 (configuration not stated)
Second: CCOCC(=O)N1Cc2nnn(C)c2C(COCc2ccccn2)C1.O=C(O)C(F)(F)F (configuration not stated)
The “Percent Effect” value of the first is lower: -1.189% for the first, 0.961% for the second.

First: NCC1Cc2cccc(-c3ccc(O)c(F)c3)c2O1 (configuration not stated)
Second: CCN(C(=O)C(C)C)C(c1cccnc1)c1ccc2c(c1)CCO2 (configuration not stated)
The “Percent Effect” value of the first is higher: 16.35% for the first, 4.729% for the second.

Going from CC(NC(=O)N(C)Cc1ccsc1)c1nncn1C (configuration not stated) to Cc1cc(NC(=O)CCc2ccsc2)n(C)n1, the “Percent Effect” value rises from -12.05% to 5.21%.

Going from CCc1nnsc1C(=O)N(C)Cc1ccco1 to CCN(CC)c1ccc(C(=O)N(C)Cc2c(C)noc2C)cn1, the “Percent Effect” value falls from 13.36% to 3.136%.

First: CCOC[C@@H]1CC[C@H]2[C@H](CCN2C(=O)c2ccncc2F)O1
Second: CCOC[C@H]1CC[C@H]2[C@H](CCN2C(=O)c2ccncc2F)O1.O=C(O)C(F)(F)F
The “Percent Effect” value of the first is higher: 103.3% for the first, 0.195% for the second.

Going from CCOC[C@H]1CC[C@H]2[C@H](CCN2S(=O)(=O)Cc2ccccc2)O1 to COC[C@@H]1CC[C@H]2[C@H](CCN2S(=O)(=O)c2ccc(F)cc2)O1, the “Percent Effect” value rises from -6.562% to 6.066%.

Compared with COC[C@@H]1CC[C@H]2[C@H](CCN2C(=O)c2ccncc2F)O1.O=C(O)C(F)(F)F, CN(C)C(=O)N1Cc2nnn(C)c2C(COCc2cccnc2)C1.O=C(O)C(F)(F)F (configuration not stated) is higher in “Percent Effect” value: -6.773% for the first, -1.037% for the second.

First: Cc1ccc(CN2Cc3nnn(C)c3C(COCc3ccccc3)C2)s1.O=C(O)C(F)(F)F (configuration not stated)
Second: Cc1ccc(CN2CCc3c(nnn3C)C2COCc2ccccc2)s1.O=C(O)C(F)(F)F (configuration not stated)
The “Percent Effect” value of the first is higher: 113.4% for the first, -9.551% for the second.

First: Cn1nnc2c1C(COCc1ccccn1)CN(C(=O)c1cccs1)C2.O=C(O)C(F)(F)F (configuration not stated)
Second: Cc1ccc(CN2Cc3nnn(C)c3C(COCc3ccccn3)C2)s1.O=C(O)C(F)(F)F.O=C(O)C(F)(F)F (configuration not stated)
The “Percent Effect” value of the first is lower: -3.747% for the first, 95.33% for the second.

Going from Cc1cc(CN(C)C(=O)CNS(=O)(=O)c2cccs2)no1 to Cc1cnccc1NC(=O)CCc1ccsc1, the “Percent Effect” value falls from -1.596% to -8.034%.

First: Cc1ncsc1CN1C[C@@H]2CCCO[C@@H]2[C@H](N(C)C(C)C)C1.O=C(O)C(F)(F)F.O=C(O)C(F)(F)F
Second: CC(c1cccnc1)N1CCN(C(=O)NCc2cnn(C)c2)CC1 (configuration not stated)
The “Percent Effect” value of the first is lower: -15.14% for the first, -9.128% for the second.

Compared with Cn1c(=O)cc(C(=O)NC(Cc2ccsc2)c2cccnc2)[nH]c1=O (configuration not stated), Cn1c(C(=O)NC(Cc2ccsc2)c2cccnc2)cc(=O)n(C)c1=O (configuration not stated) is lower in “Percent Effect” value: 175.1% for the first, 166.4% for the second.

First: Cc1csc(N2CCN(C(=O)Cc3ccsc3)CC2)n1
Second: Cc1csc(C(Cc2ccsc2)NC(=O)c2cc(=O)n(C)c(=O)n2C)n1 (configuration not stated)
The “Percent Effect” value of the first is lower: 4.933% for the first, 142.4% for the second.
